PubChem BioAssay
Results filed as inconclusive are left out. Activity calls are given as the source filed them. Unless noted, cut-off not given; nearly all actives show AC50 up to about 26 µM.

What was measured:
[1] = growth inhibition of DIPG glioma cells, dose response, cell-based, SU-DIPG-XVII, MIPE5.0, CellTiter-Glo, qHTS (AID 1347060); conditions: SU-DIPG-XVII viability, CellTiter-Glo ATP luminescence;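 on AC50: cells exposed to compound for 48 hours before viability readout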
[2] = growth inhibition of DIPG glioma cells, dose response, cell-based, SU-DIPG-XIII, MIPE4.0, CellTiter-Glo, qHTS (AID 1347061; cut-off not given, nearly all actives have AC50 up to about 37 µM;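 further: cells exposed to compound for 48 hours before readout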); conditions: SU-DIPG-XIII viability, CellTiter-Glo ATP luminescence
[3] = growth inhibition of DIPG glioma cells, dose response, cell-based, SU-DIPG-IV, MIPE4.0, CellTiter-Glo, qHTS (AID 1347063; cut-off not given, nearly all actives have AC50 up to about 30 µM;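 further: compound exposure lasted 48 hours before the viability readout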); conditions: SU-DIPG-IV viability, CellTiter-Glo ATP luminescence
[4] = viability loss in pontine glioma line – cell-based, SU-DIPG-XXV, MIPE5.0, CellTiter-Glo, qHTS, dose response (AID 1347065); conditions: CellTiter-Glo ATP luminescence;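 further: cells exposed to compound for 48 hours before ATP readout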
[5] = SU-DIPG-VI glioma cell viability, MIPE4.0 library, CellTiter-Glo luminescence, qHTS (AID 1347066; cut-off not given, nearly all actives have AC50 up to about 30 µM;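 further: cells exposed to compound for 48 hours before readout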); conditions: CellTiter-Glo ATP luminescence
[6] = SU-DIPG-XXV glioma cell viability, MIPE5.0 library, qHTS (AID 1347068; cut-off not given, nearly all actives have IC50 up to about 30 µM;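 on IC50: cells exposed to compound for 48 hours before viability readout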)
[7] = JHH-DIPG-1 glioma cell viability, MIPE5.0 library, CellTiter-Glo luminescence, qHTS (AID 1347067); conditions: JHH-DIPG-1 glioma viability, CellTiter-Glo ATP luminescence;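 further: cells exposed to compound for 48 hours before readout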
[8] = sensitizers of A549 cells to miR-34 induction, primary screen, imaging, A549 dox-inducible miR-34, nuclei and caspase counts (AID 1347080;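 active means compounds whose cell count with miR-34 switched on is under 0.7 times the count with it off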); conditions: A549 miR-34 inducible, Hoechst nuclei count, 48 h
[9] = survival rescue of mitochondrial mutant cells in low glucose, primary screen, MELAS cybrids, Rieske KO mouse fibroblasts, CellTiter-Glo (AID 1508586;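 active means mean z-score across replicates of 1.96 or higher in either the MELAS or the Rieske mutant cell line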;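 further: z relative to plate mean and SD of compound and empty wells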)
[10] = growth inhibition of DIPG glioma cells, dose response, cell-based, SU-DIPG-XIII, MIPE5.0, CellTiter-Glo, qHTS (AID 1347064; cut-off not given, nearly all actives have AC50 up to about 23 µM;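 on AC50: cells exposed to compound for 48 hours before the viability read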); conditions: SU-DIPG-XIII viability, CellTiter-Glo ATP luminescence
[11] = growth inhibition of DIPG glioma cells, dose response, cell-based, JHH-DIPG-1, MIPE4.0, CellTiter-Glo, qHTS (AID 1347062; cut-off not given, nearly all actives have AC50 up to about 27 µM;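 on AC50: cells exposed to compound for two days before readout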); conditions: JHH-DIPG-1 viability, CellTiter-Glo ATP luminescence
[12] = modifiers of HSF1 nuclear foci, imaging, Selleck Cancer Library (AID 1347162; in the data active means plate-normalised HSF1 focus index below about 0.46); conditions: human cells, at 10 µM; SSMD: measured here: HSF1 foci SSMD mean; cell count: measured here: cell number; plate-normalised HSF1 focus index: stronger effect = lower value
[13] = ovarian cancer cell viability with rucaparib, profiling panel, oncology-focused library, rucaparib conditional (AID 1508598;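 active means normalized viability below 100% at a tested concentration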); conditions: patient-derived ovarian cancer cells, CellTiter-Glo viability, 144 h, stronger effect = lower value
[14] = stronger effect = lower value, cell number ratio, induced over uninduced
[15] = measured here: relative caspase fold change +Dox/-Dox
[16] = measured here: total cells with miR-34 induction, stronger effect = lower value
[17] = measured here: total cells without miR-34 induction
[18] = MELAS cybrid survival, CellTiter-Glo 48 h, stronger effect = higher value
[19] = Rieske KO mouse fibroblast survival, CellTiter-Glo 72 h

CCC(=O)NC[C@H](Cc1ccc(OCCc2nc(-c3ccccc3)oc2C)cc1)N/C(C)=C\C(=O)c1ccc(C(F)(F)F)cc1
active: AC50 [1] 16.6 µM | AC50 [3] 8.33 µM | AC50 [4] 13.2 µM
inactive: outcome [2] | outcome [5] | outcome [6]

NC1=N[C@@]2(c3cc(NC(=O)c4ccc(F)cn4)ccc3F)COC[C@H]2CS1
inactive: outcome [1] | outcome [2] | outcome [4] | outcome [5] | outcome [7] | outcome [6]

CC(=O)OC1C(C)OC(Oc2c(-c3ccc(O)cc3)oc3cc(O)cc(O)c3c2=O)C(O)C1OC(C)=O (configuration not stated)
active: AC50 [3] 20.9 µM
inactive: outcome [1] | outcome [2]

CC1(C)CCC(CN2CCN(c3ccc(C(=O)NS(=O)(=O)c4ccc(NCC5CCOCC5)c([N+](=O)[O-])c4)c(Oc4cnc5[nH]ccc5c4)c3)CC2)=C(c2ccc(Cl)cc2)C1
5370: cell count [8, 16]
0.0474: z-score [9, 19]
4860: cell count [8, 17]
active: AC50 [1] 18.6 µM | AC50 [3] 10.5 µM | AC50 [4] 0.417 µM | AC50 [5] 7.43 µM | AC50 [7] 13.2 µM
inactive: outcome [2] | outcome [6] | fold change [8, 14] 1.1 | z-score [9, 18] -0.355
0.349: fold change [8, 15]

O=C(Nc1ccc(Oc2ccnc3[nH]ccc23)c(F)c1)c1cccn(-c2ccc(F)cc2)c1=O
inactive: outcome [1] | outcome [2] | outcome [10] | outcome [4] | outcome [5] | outcome [7] | outcome [6]

NC1=N[C@H]2[C@H](CS[C@H]2CCCCC(=O)O)N1
inactive: outcome [1] | outcome [11] | outcome [3] | outcome [10] | outcome [4] | outcome [5] | outcome [7]

CC1(C)Cc2c(sc(NC(=S)NC(=O)c3ccccc3)c2C(=O)O)CO1
inactive: outcome [1] | outcome [11] | outcome [3] | outcome [10] | outcome [4] | outcome [5] | outcome [7] | outcome [6]

Cn1cnc(=N)c2[nH]cnc21
7250: cell count [12]
0.712: fold change [8, 15]
9400: cell count [8, 16]
active: AC50 [11] 4.69 µM | AC50 [3] 4.69 µM | AC50 [5] 0.235 µM | viability ([13]; at 0.000305 µM, OCI-P5x cells, with rucaparib 20 µM, 100% = cells with rucaparib alone) 99% | viability ([13]; at 0.000305 µM, OCI-P5x cells, without rucaparib) 94.2% | viability ([13]; at 0.00122 µM, OCI-P5x cells, without rucaparib) 97.1% | viability ([13]; at 0.00488 µM, OCI-P5x cells, without rucaparib) 99.6%
inactive: outcome [1] | outcome [10] | outcome [4] | outcome [7] | outcome [6] | fold change [8, 14] 0.904 | plate-normalised HSF1 focus index [12] 1.08 | z-score [9, 18] -0.304 | viability ([13]; at 0.000305 µM, OCI-C5x cells, with rucaparib 10 µM, 100% = cells with rucaparib alone) 112% | viability ([13]; at 0.000305 µM, OCI-C5x cells, without rucaparib) 111% | viability ([13]; at 0.00122 µM, OCI-C5x cells, with rucaparib 10 µM, 100% = cells with rucaparib alone) 111% | viability ([13]; at 0.00122 µM, OCI-C5x cells, without rucaparib) 114% | viability ([13]; at 0.00122 µM, OCI-P5x cells, with rucaparib 20 µM, 100% = cells with rucaparib alone) 100% | viability ([13]; at 0.00488 µM, OCI-C5x cells, with rucaparib 10 µM, 100% = cells with rucaparib alone) 107% | viability ([13]; at 0.00488 µM, OCI-C5x cells, without rucaparib) 119% | viability ([13]; at 0.00488 µM, OCI-P5x cells, with rucaparib 20 µM, 100% = cells with rucaparib alone) 108% | viability ([13]; at 0.0195 µM, OCI-C5x cells, with rucaparib 10 µM, 100% = cells with rucaparib alone) 114% | viability ([13]; at 0.0195 µM, OCI-C5x cells, without rucaparib) 112% | viability ([13]; at 0.0195 µM, OCI-P5x cells, with rucaparib 20 µM, 100% = cells with rucaparib alone) 113% | viability ([13]; at 0.0195 µM, OCI-P5x cells, without rucaparib) 102% | viability ([13]; at 0.0781 µM, OCI-C5x cells, with rucaparib 10 µM, 100% = cells with rucaparib alone) 107% | viability ([13]; at 0.0781 µM, OCI-C5x cells, without rucaparib) 111% | viability ([13]; at 0.0781 µM, OCI-P5x cells, with rucaparib 20 µM, 100% = cells with rucaparib alone) 116% | viability ([13]; at 0.0781 µM, OCI-P5x cells, without rucaparib) 107% | viability ([13]; at 0.313 µM, OCI-C5x cells, with rucaparib 10 µM, 100% = cells with rucaparib alone) 112% | viability ([13]; at 0.313 µM, OCI-C5x cells, without rucaparib) 116% | viability ([13]; at 0.313 µM, OCI-P5x cells, with rucaparib 20 µM, 100% = cells with rucaparib alone) 107% | viability ([13]; at 0.313 µM, OCI-P5x cells, without rucaparib) 109% | viability ([13]; at 1.25 µM, OCI-C5x cells, with rucaparib 10 µM, 100% = cells with rucaparib alone) 110% | viability ([13]; at 1.25 µM, OCI-C5x cells, without rucaparib) 115% | viability ([13]; at 1.25 µM, OCI-P5x cells, with rucaparib 20 µM, 100% = cells with rucaparib alone) 109% | viability ([13]; at 1.25 µM, OCI-P5x cells, without rucaparib) 109% | viability ([13]; at 5 µM, OCI-C5x cells, with rucaparib 10 µM, 100% = cells with rucaparib alone) 100% | viability ([13]; at 5 µM, OCI-C5x cells, without rucaparib) 125% | viability ([13]; at 5 µM, OCI-P5x cells, with rucaparib 20 µM, 100% = cells with rucaparib alone) 116% | viability ([13]; at 5 µM, OCI-P5x cells, without rucaparib) 110%
2.26: SSMD [12]
10400: cell count [8, 17]
-0.808: z-score [9, 19]

NS(=O)(=O)c1cccc2c1C(=O)c1cccc(O)c1C2=O
active: AC50 [1] 2.35 µM | AC50 [11] 1.18 µM | AC50 [3] 0.332 µM | AC50 [10] 1.18 µM | AC50 [4] 1.86 µM | AC50 [5] 0.526 µM | AC50 [7] 2.09 µM | IC50 [6] 9.34 µM

CNC(=O)c1ccc(N2C(=S)N(c3cnc(C#N)c(C(F)(F)F)c3)C(=O)C23CCC3)cc1F
10200: cell count [8, 17]
0.855: z-score [9, 19]
9240: cell count [8, 16]
active: AC50 [11] 0.935 µM | AC50 [3] 1.32 µM | AC50 [5] 18.7 µM
0.701: fold change [8, 15]
inactive: outcome [1] | outcome [10] | outcome [4] | outcome [7] | outcome [6] | fold change [8, 14] 0.909 | z-score [9, 18] -0.228

C[C@H](NC(=O)/C(C#N)=C/c1cccc(Br)n1)c1ccccc1
active: AC50 [1] 7.42 µM | AC50 [11] 9.35 µM | AC50 [3] 7.43 µM | AC50 [10] 7.42 µM | AC50 [4] 3.72 µM | AC50 [5] 14.8 µM | AC50 [7] 9.34 µM

CCN(CC)CCNC(=O)c1ccc2nc(-c3ccccc3)c(-c3ccc(CN4CCC(n5c(=O)[nH]c6ccccc65)CC4)cc3)nc2c1
active: AC50 [1] 11.8 µM | AC50 [11] 8.33 µM | AC50 [3] 4.69 µM | AC50 [10] 14.8 µM | AC50 [4] 10.5 µM | AC50 [5] 3.32 µM | AC50 [7] 10.5 µM | IC50 [6] 7.42 µM

CSc1cccc(Nc2ncc3cc(-c4c(Cl)cccc4Cl)c(=O)n(C)c3n2)c1
active: AC50 [1] 1.48 µM | AC50 [4] 1.05 µM | AC50 [7] 1.18 µM
inactive: outcome [2]

O=C1CCCC(=O)C1C(=O)c1ccc(C(F)(F)F)cc1[N+](=O)[O-]
inactive: outcome [1] | outcome [11] | outcome [3] | outcome [10] | outcome [4] | outcome [5] | outcome [7] | outcome [6]

CC[C@H](C)n1cc(C)c2c(C(=O)NCc3c(C)cc(C)[nH]c3=O)cc(-c3ccc(N4CCNCC4)nc3)cc21
active: AC50 [2] 14.8 µM | AC50 [5] 23.5 µM | IC50 [6] 20.9 µM
inactive: outcome [1]
